This is an account of results in PubChem BioAssay AID624377 (The Scripps Research Institute Molecular Screening Center, 2012).

The whole screen tested about 360,000 compounds, of which about 680 (0.19%) were called active. Rule as the data show it: active = inhibition above about 25%; inactive = the rest. Many of the other results were omitted from the sample, so actives are more common in it than they were.

The assay deals with Arf-GAP with SH3 domain, ANK repeat and PH domain-containing protein 1 (Homo sapiens) (UniProt Q9ULH1). The assay is described as follows: inhibitors of human ASAP1 ArfGAP activity, primary screen, biochemical, fluorescence polarization (AID 624377).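 Also: 0% = vehicle with enzyme and substrate and 100% = no enzyme.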 The settings on record: ASAP1-stimulated ARF1 GTP hydrolysis, GDP FP detection; at 16.5 µM; stronger effect = higher value. In general terms: In fluorescence polarisation assays a small probe gives low polarisation when free and higher when bound to something large.
Sequence of Arf-GAP with SH3 domain, ANK repeat and PH domain-containing protein 1 (Homo sapiens) (Q9ULH1 325-724 limits assumed): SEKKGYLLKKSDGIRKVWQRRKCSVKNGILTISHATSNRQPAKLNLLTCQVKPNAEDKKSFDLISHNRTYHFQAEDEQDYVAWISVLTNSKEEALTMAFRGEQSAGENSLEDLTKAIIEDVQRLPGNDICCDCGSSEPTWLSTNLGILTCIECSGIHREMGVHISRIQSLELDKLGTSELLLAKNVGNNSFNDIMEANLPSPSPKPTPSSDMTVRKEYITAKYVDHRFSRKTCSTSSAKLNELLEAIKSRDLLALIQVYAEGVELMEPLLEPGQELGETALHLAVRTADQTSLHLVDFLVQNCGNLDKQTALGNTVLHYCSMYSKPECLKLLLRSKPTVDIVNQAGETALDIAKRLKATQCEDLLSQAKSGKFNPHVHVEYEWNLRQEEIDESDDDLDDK
Take `CC(C)CNc1cccc2c1S(=O)(=O)N[C@H](C)CO2`: the inhibition (commonly the drop in the measured response relative to a control, in per cent) was -1.48% (inactive).

Turning to `COC(=O)C1=C(C)N(Cc2cccc(C(F)(F)F)c2)C(=NCc2ccccc2)NC1c1ccccc1C(F)(F)F` (configuration not stated), the inhibition is 11.8% (inactive). Under `COC(=O)C1=C(C)N(Cc2ccc(C(F)(F)F)cc2)C(=NCc2ccccc2)NC1c1ccccc1C(F)(F)F` (configuration not stated) stands -2.57% (inactive); under `COC(=O)C1=C(C)NC(=O)/C1=C/c1ccc(CNS(=O)(=O)c2ccc(C)cc2)o1`, -2.9% (inactive); under `Cc1cccc(N2Cc3ccccc3C2=NC(=O)c2ccc(Cl)nc2)c1`, -4.91% (inactive). To `C=CCN=C1NC(c2ccccc2)C(C(=O)OC)=C(C)N1Cc1ccc(C(F)(F)F)cc1` (configuration not stated) belongs 9.79% (inactive); to `COC(=O)Cc1nnn2c1[C@H](C)[C@H](c1ccccc1Br)OCC2`, -9.73% (inactive). To `COc1cccc(-c2cc(NC(C)=O)c3ncc(-c4cccc(C(C)=O)c4)n3c2)c1` belongs -0.92% (inactive); to `COC(=O)[C@]12C[C@H](CC(=O)NCc3ccc(C)o3)C(=O)N(CCC3=CCCCC3)C1=C[C@H](C(C)(C)C)O[C@@H]2C`, -6.9% (inactive). Consider `CN1CCCCC(NC(=O)C(C)(C)C)C1=O` (configuration not stated), for which the inhibition was -1.72% (inactive). To `C[C@H](CO)N1C[C@H](C)[C@@H](CN(C)C(=O)Nc2ccccc2F)OCc2cn(nn2)CCCC1=O` belongs -10.4% (inactive).

Regarding `CC(=O)C1=C(C)N(Cc2ccccc2)C(=S)NC1c1cccc(Br)c1` (configuration not stated), the inhibition was -2.66% (inactive). As for `COc1ccc(C(CNC(=O)c2cccc(S(=O)(=O)Nc3ccccc3Cl)c2)N2CCOCC2)cc1` (configuration not stated), the inhibition is 26.3% (active). To `COCCNC(=S)N(C)[C@H]1C[C@H]2c3[nH]c4ccccc4c3CCN2C[C@H]1[C@H](C)O` belongs 6.89% (inactive); to `Cc1[nH]c2ccccc2c1CC(=O)Nc1ccc(Nc2cccnc2)c(-c2cccc(Cl)c2)c1`, 23.9% (inactive).

Turning to `CN(C)C(=O)N1CCN(C(=O)[C@@H](Cc2ccccc2)NC(=O)[C@H]2O[C@@H](n3ccc(N)nc3=O)[C@H](O)[C@@H]2O)CC1`, the inhibition is -4.92% (inactive). To `Cc1cc(Br)cn2c(Cc3ccccc3C(F)(F)F)c(-c3ccc(C#N)cc3)nc12` belongs -9.38% (inactive). Under `C[C@H](O)[C@@H]1C(=O)N2CCc3c([nH]c4c(-c5ccc6c(c5)OCO6)cccc34)[C@@H]2C[C@@H]1N(C)C(=O)c1ccco1` stands -3.66% (inactive); under `COC(=O)Nc1nc2ccc(C(=O)C3CC3)cc2[nH]1`, 3.58% (inactive).

Take `O=C(N[C@H](C(=O)N1CCC[C@H]1C(=O)NCCc1ccccc1Cl)c1ccccc1)c1ccccc1`: the inhibition is 8.89% (inactive).

Regarding `Cc1nc(NC(=O)C(C)(C)C)sc1[N+](=O)[O-]`, the inhibition is -0.12% (inactive). Under `CCOC(=O)c1ccc(NC(=O)c2c(N)n(C)c(=O)[nH]c2=O)cc1` stands 10.2% (inactive).
